According to PubChem BioAssay (EPA / NIEHS):
Inconclusive results are not listed. Active and inactive are the calls of the source. How the source made its calls, unless noted: active means hit-call score of the fitted dose curve at least 0.9, where 1 is the maximum; inactive means score below 0.9.

Assays:
[1] = CCTE_Shafer_MEA_acute_burst_percentage_std: CCTE's Neural Acute Assay for Standard Deviation of Burst Percentage, Shafer Lab (AID 2284018);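 further: fitted in the negative direction so actives lower burst percentage SD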
In short: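 Primary rat cortical neurons on 16-electrode MEA wells were recorded 40 min at baseline (DIV 13 or 15), then 40 min after compound (0.03-40 uM), at 37 C. Well value is SD across electrodes of spikes-in-bursts/total spikes; endpoint is percent change, DMSO-referenced.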

[2] = CCTE_Shafer_MEA_acute_per_network_burst_electrodes_number_mean: CCTE's Neural Acute Assay for Mean Number of Electrodes in a Network Burst, Shafer Lab (AID 2284021);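 further: curves fitted for decreases only so hits reduce electrodes per burst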
In short: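 Percent change from baseline in average electrode count per network burst, rat cortical cultures on 48-well MEAs; 40-min recordings each side of exposure, DIV 13 or 15; threshold 8x rms noise; DMSO as negative control.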

[3] = CCTE_Shafer_MEA_acute_cross_correlation_HWHM: CCTE's Neural Acute Assay for Cross Correlation at Half Width at Half Maximum, Shafer Lab (AID 2284026);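 further: spontaneous network firing of rat primary cortical neurons on multiwell microelectrode arrays; percent change per well from pre-dose baseline in spike cross-correlogram half width; hits are a decrease in cross-correlogram half width relative to DMSO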
In short: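 Percent change in cross-correlogram half width at half maximum, narrower meaning more synchrony, was derived per well from paired 40-min recordings before and during exposure to 0.03-40 uM compound in rat cortical cultures at 37 C.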

[4] = CCTE_Shafer_MEA_acute_synchrony_index: CCTE's Neural Acute Assay for Synchrony, Shafer Lab (AID 2284027);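 further: network synchrony index of spontaneous spiking in primary rat cortical neurons on MEAs; fitted for loss of signal so actives lower synchrony relative to DMSO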
In short: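 Primary rat cortical neurons on 16-electrode MEA wells were recorded 40 min at baseline (DIV 13 or 15) and 40 min after compound (0.03-40 uM) at 37 C. Synchrony index (0-1) expressed as percent change from baseline, versus DMSO.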

[5] = CCTE_Shafer_MEA_acute_LDH: CCTE's Lactate Dehydrogenase Assay for Cytotoxicity in the Neural Acute Assay, Shafer Lab (AID 2284086; active means hit-call score of the fitted dose curve at least 0.9, where 1 is the maximum;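 further: active means LDH release rises above DMSO vehicle level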)
In short: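 Primary rat cortical neurons on 48-well MEA plates, treated on day 13 or 15 post-plating. After the 40-min recording with compound, medium LDH release was read by absorbance at 490 nm. Gain of signal was fitted against DMSO negative control.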

[6] = CCTE_Shafer_MEA_dev_bursting_electrodes_number: CCTE's Neural Network Formation Assay for Number of Bursting Electrodes, Shafer Lab (AID 2284043; active means hit-call score of the fitted dose curve at least 0.9, where 1 is the maximum)
In short: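 Primary rat cortical neurons were cultured on PEI-coated 48-well MEA plates (16 electrodes/well) and exposed from plating through day 12, with compound renewed at feeds on DIV 5 and 9. Electrodes bursting ≥1 per 2 min were counted on DIV 5, 7, 9, 12; trapezoidal AUC taken.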

[7] = IUF_NPC1a_proliferation_area_72hr: Leibniz Research Institute for Environmental Medicine (IUF) 72-hour Neural Progenitor Cell Proliferation Area Assay (NPC1a) (AID 2284208)
In short: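 Measured in 3D suspension: each well held one primary hNPC sphere grown with EGF and FGF at pH 7.2-7.6. Compound stayed on for 72 h, then area was imaged; spheres lacking growth factors defined reduced proliferation.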

[8] = IUF_NPC1_viability_72hr: Viability Assessment at 72 hours in the Leibniz Research Institute for Environmental Medicine (IUF) Neural Progenitor Cell Proliferation Assay (NPC1) (AID 2284209)
In short: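 Human fetal-cortex neural progenitor spheres (0.25–0.35 mm, one per well) grown in EGF/FGF proliferation medium at 37C, pH 7.2-7.6, exposed 72 h without renewal; viability read as alamar blue resazurin-to-resorufin fluorescence relative to DMSO.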

[9] = TAMU_PeakParms_SingleDonor1434_QT: Texas A&M University (TAMU) 1.5-hr Human Induced Pluripotent Stem Cell (iPSC)-derived Cardiomyocytes Calcium (Ca+2) Flux Assay for Cardiotoxicity: QT (decay-rise ratio) (AID 2284235; active means hit-call score of the fitted dose curve at least 0.9, where 1 is the maximum)
In short: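 iPSC-derived cardiomyocytes (single donor 1434) dosed at 0.2, 1, 10, 100 uM final in 0.5% DMSO, 90 min at 37C. Ca2+ flux fluorescence decay/rise ratio; EC05 (5% increase versus DMSO) as POD, excluding beat-arrest and severe-notch data.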

[10] = IUF_NPC2c_oligodendrocyte_migration_120hr: Leibniz Research Institute for Environmental Medicine (IUF) 120-hour Neural Progenitor Cell Migration Assay for Oligodendrocyte Migration (NPC2c) (AID 2284297);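 further: O4-positive oligodendrocyte migration distance divided by radial glia migration distance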
In short: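 Using fetal brain neural progenitor spheres differentiating in N2 medium at 37C, compounds were present for 120 h. Oligodendrocyte migration distance, normalized to radial glia migration, was measured from imaged O4 staining.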

[11] = IUF_NPC2a_radial_glia_migration_120hr: Leibniz Research Institute for Environmental Medicine (IUF) 120-hour Neural Progenitor Cell Migration Assay for Radial Glia Migration (NPC2a) (AID 2284298)
In short: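 Exposure of 0.3 mm primary hNPC spheres runs day 0 to 120 h with a half-volume medium change at day 3. Fixed cells get Hoechst staining; high-content analysis of nuclear positions yields radial glia migration distance per well, compared against DMSO controls.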

[12] = IUF_NPC2a_radial_glia_migration_72hr: Leibniz Research Institute for Environmental Medicine (IUF) 72-hour Neural Progenitor Cell Migration Assay for Radial Glia Migration (NPC2a) (AID 2284299)
In short: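 Human fetal cortex (GW 16-19) neural progenitor spheres, 0.3 mm, plated on poly-D-lysine/laminin in N2 differentiation medium with compound from day 0. Radial glia migration distance (um, sphere core edge to migration edge) measured manually in four directions on 72 h brightfield images; well mean used.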

[13] = IUF_NPC2b_neuronal_migration_120hr: Leibniz Research Institute for Environmental Medicine (IUF) 120-hour Neural Progenitor Cell Migration Assay for Neuron Migration (NPC2b) (AID 2284300)
In short: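 Fetal human NPC spheres migrate on PDL/laminin during 120 h compound treatment; neuronal migration distance, glia-normalized, scored versus DMSO control.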

[14] = IUF_NPC3_neuronal_differentiation_120hr: Leibniz Research Institute for Environmental Medicine (IUF) 120-hour Neuronal Differentiation Assay (NPC3) (AID 2284301)
In short: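 Primary human fetal neural progenitor spheres (GW 16-19, 0.3 mm) plated on poly-D-lysine/laminin in N2 medium, exposed from day 0 for 120 h with half-medium refresh at day 3. TUBB3+ cells as percent of Hoechst nuclei in migration area; DMSO baseline.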

[15] = IUF_NPC4_neurite_length_120hr: Leibniz Research Institute for Environmental Medicine (IUF) 120-hour Neuronal Morphology Assay for Neurite Length (NPC4) (AID 2284302)
In short: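 Human fetal cortex (GW 16-19) neural progenitor spheres, 0.3 mm, were plated on poly-D-lysine/laminin in N2 differentiation medium and exposed from day 0 for 120 h, half-feeding at day 3. Mean TUBB3+ neurite length (µm) came from skeletonized images, relative to DMSO.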

[16] = IUF_NPC4_neurite_area_120hr: Leibniz Research Institute for Environmental Medicine (IUF) 120-hour Neuronal Morphology Assay for Neurite Area (NPC4) (AID 2284305; active means hit-call score of the fitted dose curve at least 0.9, where 1 is the maximum)
In short: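 Human fetal cortex-derived neural progenitor spheres (0.3 mm, GW 16-19) plated on poly-D-lysine/laminin in N2 differentiation medium and exposed from day 0 for 120 h across 7 concentrations plus solvent control. Neurite area is mean pixel area per TUBB3-positive neuron via skeletonization, analysed relative to DMSO.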

[17] = IUF_NPC2-5_cytotoxicity_72hr: Cytotoxicity Assessment at 72 hours in the Leibniz Research Institute for Environmental Medicine (IUF) Neural Progenitor Cell Migration and Differentiation Assay for Cytotoxicity (NPC2-5) (AID 2284306; active means hit-call score of the fitted dose curve at least 0.9, where 1 is the maximum;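 further: LDH release into supernatant measured by resorufin fluorescence marking membrane damage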)
In short: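 Human fetal (GW 16-19) neural progenitor spheres, 0.3 mm, plated on poly-D-lysine/laminin in N2 differentiation medium and exposed from day 0 to 7 concentrations plus solvent control (DMSO ≤0.1%). LDH-dependent resazurin-to-resorufin fluorescence in supernatant at 72 h.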

[18] = IUF_NPC2-5_cytotoxicity_120hr: Cytotoxicity Assessment at 120 hours in the Leibniz Research Institute for Environmental Medicine (IUF) Neural Progenitor Cell Migration and Differentiation Assay (NPC2-5) (AID 2284307; active means hit-call score of the fitted dose curve at least 0.9, where 1 is the maximum)
In short: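 Membrane-integrity loss is quantified by LDH in supernatant after five days of exposure of migrating, differentiating human fetal NPC spheres; seven serially diluted concentrations are tested with DMSO kept at or below 0.1%.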

[19] = IUF_NPC2-5_cell_number_120hr: Cell Number Assessment at 120 hours in the Leibniz Research Institute for Environmental Medicine (IUF) Neural Progenitor Cell Migration and Differentiation Assay (NPC2-5) (AID 2284308);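 further: count of Hoechst-stained nuclei in migration zone around plated human neural progenitor spheres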
In short: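 Seven-point serial dilutions plus solvent control were applied to plated 0.3 mm hNPC spheres at differentiation start, with medium half-replaced at day 3. Nuclei positive for Hoechst in the migration zone were enumerated at 120 h.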

TTR (gene 7276) = experiment: CCTE_GLTED_hTTR_0.125uM: CCTE's human Transthyretin (hTTR) Inhibition Assay, with 0.125uM TTR, Great Lakes Toxicology and Ecology Division (GLTED) Lab (AID 2284431);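 further: hits lower the fluorescence signal relative to DMSO baseline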
In short: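 Activity is defined as decreased ANSA fluorescence (ex 380, em 475) from human transthyretin, 0.125uM, following 2-hour chemical exposure in a cell-free setup, with DMSO as baseline.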

Measured: AC50

O=[N+]([O-])O
inactive: [1] | [2] | [3] | [4] | [5]

CC(C)CCCCCCCOP(=O)(Oc1ccccc1)Oc1ccccc1
not listed: [1] | [2] | [3] | [4] | [5] | TTR (gene 7276)
inactive: all other assays above

CNC(=N[N+](=O)[O-])NCC1CCOC1 (configuration not stated)
not listed: [1] | [2] | [3] | [4] | [5] | [6] | [9] | TTR (gene 7276)
inactive: all other assays above

Nc1ccc(Cl)c(Cl)c1
active: TTR (gene 7276) 18.3 µM
